The source of these data is PubChem BioAssay (NCI).

SMILES strings stand for the structures. Where “and” joins values, the source holds several entries; their conditions need not be identical. Identical values can stand only once. About 83,000 compounds went through this panel and 20% of them were active in at least one assay; those are over-represented in the sample as a whole.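 Single-concentration screen, 48 h exposure, 96-well plates. Endpoint: percent growth. Below 10 = active.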 Values without a mark were called inactive. Calls of active or inactive are those of the source.

This assay deals with MDA-MB-468 breast. Kind of assay: NCI-60 one-dose screen, 48 h (100 = growth as untreated, 0 = no growth, -100 = all killed). The following applies: 10 µM unless noted.
As to `O=C(/C=C/c1ccccc1)c1ccc(O)c(CN2CCN(c3cc4c(cc3F)c(=O)c(C(=O)O)cn4C3CC3)CC2)c1`, the growth is 3.64% (active).
Turning to `NC(=O)Nc1ccc(-n2cnc3cc(-c4ccc(O)cc4)ccc32)cc1`, the growth was 129%.
For `CN1CCN(CCC(=O)Nc2cccc(-n3cc(-c4ccncc4)c(-c4ccc(Cl)c(O)c4)n3)c2)CC1` the value was 12.7%; for `CC(c1ccccc1)N1CSc2nc3ncncc3n2C1` (centres undefined), -0.761% (active); for `COc1cc(-c2nc3sccn3c2-c2ccnc(NCCCNS(=O)(=O)c3ccc(F)cc3)n2)ccc1F`, 61.3%.
Consider `Clc1cccc(Nc2ncnc3ccc(-c4cnc5[nH]ccc5c4)cc23)c1`, for which the growth is -16.9% (active).
On to `COc1ccccc1S(=O)(=O)Nc1ccc2c(c1)CN(C)C(=O)N2`, for which the growth was 21.1%.
For `COc1cc(C)ccc1Oc1nc(Nc2ccc(N3CCOCC3)cc2)ncc1NC(=O)Nc1cc(C(F)(F)F)cc(C(F)(F)F)c1` the value was 72.8%; for `CN1CCN(C(=O)[C@@]2(C)CC[C@]3(C)CC[C@]4(C)C(=CC[C@@H]5[C@@]6(C)C/C(=C/c7ccncc7)C(=O)C(C)(C)[C@@H]6CC[C@]54C)[C@@H]3C2)CC1`, 37.5%.
The same measure for `CCS/C(Nc1ccccc1)=C(\C#N)C(=O)Nc1ccc(OC)cc1`: -2.63% (active).
`Cc1cc(Cl)nc(N(CCCNc2ccnc3cc(Cl)ccc23)Cc2ccco2)n1`: the growth is 0.466% (active).
For `CS(=O)(=O)Nc1cc(-c2cc3ncc(C#N)c(Nc4ccc(Oc5ccccc5)c(Cl)c4)c3s2)cnc1Cl` the value was 43.3%; for `O=C(NCCCCNC(=O)OCc1ccc2c(Cl)cc(Cl)c(O)c2n1)OCc1ccc2c(Cl)cc(Cl)c(O)c2n1`, -5.78% (active); for `CCCCN1C(=O)CC(SC2CC(=O)N(CCCC)C2=O)C1=O` (centres undefined), 105%.
With `O=C(CCl)Nc1ccc2c(c1)C(=O)c1ccccc1C2=O`, the growth is -19.1% (active).
On to `Cc1cc(C)c2sc(=O)n(Cc3nnc(SCCC(=O)O)o3)c2n1`, for which the growth is 110%.
In the case of `CCN(CC)c1ccc(/C=C/C=C2\NC(=O)NC2=O)cc1`, the growth is -5.35% (active).
Consider `COc1ccc(NC(=S)/N=c2\oc3c(OC)cccc3cc2-c2cc3ccccc3[nH]2)cc1`, for which the growth is 82.1%.
For `COc1ccc2nc3cc(Cl)ccc3c(N3CCN(c4ccnc(Nc5ccc(F)cc5)n4)CC3)c2c1` the value was 63.8%; for `COc1ccc(-c2cnc(-c3ccc(F)cc3)[nH]2)cc1`, 90.3%; for `C#CCOc1ccc(C(Nc2ccc(Cl)cc2)c2nnnn2C2CCCCC2)cc1` (centres undefined), 87.1%.
Consider `CCN(CC)CCOc1cccc2c1C(=O)c1cccc(OCCN(CC)CC)c1C2=O`, for which the growth is 8.32% (active).
For `OC(CSc1ccccc1)CN1CCN(c2cccc(Cl)c2)CC1` (centres undefined) the value was 96.8%; for `CCN(Cc1ccc(CN(CC)C(=O)C(Cl)(Cl)Cl)cc1)C(=O)C(Cl)(Cl)Cl`, 62.5%; for `COc1cc(NS(C)(=O)=O)ccc1Nc1c2ccccc2nc2ccccc12`, -3.7% (active) and -17.8% (active).
Regarding `CN(C)C(=S)Sc1ccc([N+](=O)[O-])cc1[N+](=O)[O-]`, the growth was -78.7% (active).
Regarding `CCN(CC)CCNC(=O)c1ccc(NC(C)=O)cc1`, the growth was 111%.
For `CCOC(=O)c1c(Nc2ccccc2)nn2c(N)c(C#N)c(-c3ccc(F)cc3)nc12` the value was 82.5%.
The same measure for `Nc1nc(N)c(N=Nc2ccc(C(=O)O)cc2)c(N)n1`: 114%; for `NC(=Nc1ccc(N)cc1)C(N)=Nc1ccc(N)cc1`: 94.3%.
For `Cc1ccc(Cc2cnc(NC(=O)c3ccc4noc(-c5ccccc5)c4c3)s2)cc1` the value was 91%; for `Cc1cc(Nc2ccc3c(c2)OCO3)c2cc3c(cc2n1)OCO3`, 26.5%; for `O=C(N/N=C\c1cc(Br)ccc1O)c1ccncc1`, 24%.
In the case of `O=S(=O)(NCCNc1cc(-c2cn(-c3ccccc3)nc2-c2ccccc2)ccn1)c1ccc(F)cc1`, the growth was 58%.
On to `Nc1c(C(=O)Nc2cccc(C(F)(F)F)c2)sc2nc3c(cc12)CCCCCC3`, for which the growth was -24.9% (active).
For `COc1ccc(/C=C(\C#N)n2nnc3cc(Cl)ccc32)cc1`, the growth was 18.5%.
The same measure for `O=c1cc(-c2ccccc2)[nH]c2ccccc12`: 59.5%; for `O=C(O)CCC/C=C\C[C@H]1C=CC(=O)/C1=C/C[C@@H](O)CCc1cccc(C(F)(F)F)c1`: -6.7% (active); for `COc1ccc(/C(C)=C(\c2ccc(OCCN3CCCCCC3)cc2)c2ccc(OC(=O)c3ccccc3)cc2)cc1`: 61.3%.
